# Laboratory results published in publication PMC12136788.
# In all, about 24,000 sequences were measured (“enrichment r”: median about 0.99, highest 2% from about 3.7 on). The list is a sample of the results.
# B1: chr12:16048344:16048345:+_ENSG00000023734_ENST00000419869|hu_hu|hu_hu_hu_mus_True|18_18 (ssRNA)
# RNA: GGGAGUUCUACAGUCCGACGAUCAGAUCGUCCAUAAGUAAUAACCAAAAUCUCUCCUUCAGGAAUAUACUCCAUGCUGCUAACAGACAUAUUAAAAUUCAGAGAUUUCACUUCUGUCAUAGUAGCAUGAUCCCAGAGCCGAACCAACAGAGGAUUGAGCAUCA
# B2: chr5:134191040:134191041:+_ENSG00000181904_ENST00000394976|hu_hu|motif|central (ssRNA)
# RNA: GGGAGUUCUACAGUCCGACGAUCAAAAGCAGCAGUGCCACAGCCAUAACCAAGAUCGGCAAGACGGGAUAGAGCUUUAAUGCGGCCUGGAGGUCUGCCUGGGCUGACUUUGUAUCCCGCAGCUUUAGUUGUCCCCAAAGGUCUCAACAGAGGAUUGAGCAUCA
# B3: chr9:74905015:74905016:+_ENSMUSG00000007656_ENSMUST00000169492|mus_hu|FALSE|FALSE (ssRNA)
# RNA: GGGAGUUCUACAGUCCGACGAUCUGUGUUUGAAAUAUGUGACCUUUCUUCUAACUUGUGGUCUUAAACUUCUGUUUUACAAAAUCCAAAAGGUAAAUACAGAAGAAAUCAAUACAAUAGAGAUUAUAUUAAAUAAGAGUAACACAACAGAGGAUUGAGCAUCA
# B4: chr22:32879901:32879902:+_ENSG00000100225_ENST00000397426|hu_mus|hu_hu_hu_mus_False|8_18 (ssRNA)
# RNA: GGGAGUUCUACAGUCCGACGAUCCUCUUCCAUACUCAUGGCAUCCUGAAUUGACUCAGCUUCAACAUUUUGACUAGGCCCUUCCAUACUGUCAUCAGUCCAGGCAUCAAAUGGGGUUGCCUGUCCUUGGAAUGAAUCAGUCCCCAACAGAGGAUUGAGCAUCA
# B5: chr6:50805741:50805742:+_ENSG00000008196_ENST00000393655|hu_hu|FALSE|FALSE (ssRNA)
# RNA: GGGAGUUCUACAGUCCGACGAUCCAGGGAGGUGAGUAACGUGACAUUUGCUGCUUUGCGCCUGCCCGCGGGUAAAUUCAAACCGAUUUUUUCUAGCCUUUCUCGCAAAGAUCUCCCCCCAUUUUUCGAUUUGGCUCUUCUGAGCAACAGAGGAUUGAGCAUCA
# B6: chr7:99593380:99593381:+_ENSMUSG00000052572_ENSMUST00000098308|mus_hu|FALSE|FALSE (ssRNA)
# RNA: GGGAGUUCUACAGUCCGACGAUCGGUGAGGAGGCUCUCAUCUCAUCUCUUGGGCAGAAAGCCCGUCAGAGGUUCAUCCCUACACCUGGCACUUUGAGCAAACCAAAGCCUUCCUUCAUACUGCAAUGUCUUUUCUGUCCCACCCAACAGAGGAUUGAGCAUCA
# B7: 73047273_73096420_338_5pUTR_ENSG00000163605_ENST00000295862|human|control|control (ssRNA)
# RNA: GGGAGUUCUACAGUCCGACGAUCGGCUCAGGAGCUGAAGUUCUGAAAUCAUCCAUCACUUUCUCCAGUUUGAAAAUAAAAUAGCCUUUAAAUUGGGACCACUGAAUCAUUGUUUCUCCAGUCUUGGCUACAUGACAAAGAAACCAACAGAGGAUUGAGCAUCA
# B8: chr3:179287964:179287965:+_ENSG00000136518_ENST00000429709|hu_hu|hu_hu_hu_mus_True|28_38 (ssRNA)
# RNA: GGGAGUUCUACAGUCCGACGAUCCUUGAGUGGUGAGAUGGCCUCCAUGUUCUCCCUGGGCACGCGGAGGGCAUUGGUGUCUAUGUAGUAGGUGGGCCCGCCUUGUUUGCCUUUAUCACCAUCAAUCUCCAUCAUUGUACUUCCCAACAGAGGAUUGAGCAUCA
# B9: chr9:35286173:35286174:+_ENSMUSG00000038119_ENSMUST00000042842|mus_hu|FALSE|FALSE (ssRNA)
# RNA: GGGAGUUCUACAGUCCGACGAUCAGUGUUAUUGUUACUUGAUGGAAUGUACGUCCACUUUAGCAUGAUCUGAGUAUCGCUGACAGCCUCUGUGUAUGCAAUGUGAGGUCCAGUUAUUGGACGGCUGGAAAAGCGAUUGGGGAACAACAGAGGAUUGAGCAUCA
# B10: chr1:39494564:39494565:+_ENSG00000168653_ENST00000372967|hu_hu|hu_hu_hu_mus_True|28_68 (ssRNA)
# RNA: GGGAGUUCUACAGUCCGACGAUCAUGCAUUCGCCUCAUCGUUUUGUACCGAAGCAAGCACUCUUCGAAAUCAUCAUACUCUAUCUUGCACUCCUUUUUCGCCCGGGUAUAACCGAUCCCGUGUGCACACUCUAUCCACUCUUUCAACAGAGGAUUGAGCAUCA
# B11: 3369786_3369906_1343_3pUTR_ENSMUSG00000025899_ENSMUST00000053407|mouse|control|control (ssRNA)
# RNA: GGGAGUUCUACAGUCCGACGAUCAGUCCUUGUUGAUGCCAAGGUAUUUUCCAUUUCCACAUCCGAUAUCUGCCACUAUGGAACCACUUGGCAAAGCUUUCAGGAACUCUACUAUGCGUGGCCAUGGGCUAUGUCUUGUGCUGCCAACAGAGGAUUGAGCAUCA
# B12: chr7:141450121:141450122:+_ENSG00000106028_ENST00000265304|hu_mus|hu_hu_hu_mus_True|68_88 (ssRNA)
# RNA: GGGAGUUCUACAGUCCGACGAUCUCAUCCGUUCUAUGCCUUUUCUUUCGUCUGGUCACUCAGAAAUAUAAUAUUAUCAGCUAUGAUUGUUGUUGCUUGCCGCCUCACAUUGUUUUUAUCCAUGUACUCGCCAUAGUCCACUUUCAACAGAGGAUUGAGCAUCA
# B13: 139369022_139369142_3059_CDS_ENSG00000148396_ENST00000313050|human|control|control (ssRNA)
# RNA: GGGAGUUCUACAGUCCGACGAUCGUCAGAAUGGGACGGGUUGUACACGUUUACAGGAUUUUCCAAAGUCCUGCUUAAGGUAAAGUCUAGGGCUCCGUAAGUGUCUUCCUGAUGACUGGAAUGGUUUGCCUUAUUACCAUCAGGCAACAGAGGAUUGAGCAUCA
# B14: chr1:109605286:109605287:-_ENSG00000197780_ENST00000461096|hu_mus|hu_hu_hu_mus_True|8_108 (ssRNA)
# RNA: GGGAGUUCUACAGUCCGACGAUCAAGAACAAUAACAACAUUCAGUAACCUCUUUAAAUGCAAUUAUCCUUAUUAUAAGCUAAGCAGAAUAAUAAUUUAAUACCGUAAGUGAACUACACACAAAGCCGUGUAUUCAGAAAUGGUCAACAGAGGAUUGAGCAUCA
# B15: 25140584_25140782_2291_CDS_ENSMUSG00000026965_ENSMUST00000028341|mouse|control|control (ssRNA)
# RNA: GGGAGUUCUACAGUCCGACGAUCUGCCCAGAAGAGCAGUAGCUCCUCUUCCUUCUGGUCAGCCUGGGAGGCCAUGCCUGAGUCACUCUCAUCAUCACUGUCAAUCAGCACCAUGUUGUCCCUAUCCUGAGGCCGCUCUUCCUCCAACAGAGGAUUGAGCAUCA
# B16: chr15:23003119:23003120:+_ENSG00000068793_ENST00000560848|hu_mus|FALSE|FALSE (ssRNA)
# RNA: GGGAGUUCUACAGUCCGACGAUCUUAUAAAGUUAAGCUUUCAGAUCAAAAGUAGGUUCAGACAUAAUGGAAAAUAGCCCCUAAAAAUUUCAAUAUAGUUUACAUAAAGACAAACAUGCCAUCAGUUACUGGGAUGCUGUGAGCCAACAGAGGAUUGAGCAUCA
# B17: chr11:60965468:60965469:-_ENSMUSG00000042506_ENSMUST00000041683|mus_mus|motif|central (ssRNA)
# RNA: GGGAGUUCUACAGUCCGACGAUCCUAACCACAGUACAAUCAUUGGAUUUUUUUUCCCUCACGAUUUUUUAUUUCAAAGCGGUAAUAAAUGAAACAAACCACUUGUCAAAAAGAACAAUGAUUUUACACAAGGAAAAGCAUACACAACAGAGGAUUGAGCAUCA
# B18: chr17:87833181:87833182:-_ENSMUSG00000036438_ENSMUST00000040440|perfect_dup|motif|central (ssRNA)
# RNA: GGGAGUUCUACAGUCCGACGAUCCGGGCUUAGAUAUAGCCAGAGUAAGCCACAUGCAACAUGUUACUUCAUCAAUUUUCGGAAAUAAGGUUUAAGGACAAUGACAGUAAGAUAAGGGAAGAAAACAUGGAGGAAUGAAGUCCUCAACAGAGGAUUGAGCAUCA
# B19: chr18:52893488:52893489:-_ENSG00000196628_ENST00000354452|hu_hu|hu_hu_hu_mus_True|8_18 (ssRNA)
# RNA: GGGAGUUCUACAGUCCGACGAUCUAUUUAGACCAUUUCCGCGGAGUUAUGGCAUUUACUCAGUGCUGAUAGGUGGAAAAACUACUUCAACAGGGAUUUUUUUUUUCCUUAAUACAUGCCAAGAAUUGUGUGGCUGUAAAACAGCAACAGAGGAUUGAGCAUCA
# B20: 137534387_137536831_709_CDS_ENSG00000094880_ENST00000394886|human|control|control (ssRNA)
# RNA: GGGAGUUCUACAGUCCGACGAUCCUCCUCUAUCAACUGCAACUCUGUGUAUAUAUGAGCCAGAAAAAACUCUUUCAUCCAGGUGUCUGGCAAAGACAGGAACUUCAGCAUCUCUUUGUCUGUGAUCAGGUUACAGAGUUCUAACAACAGAGGAUUGAGCAUCA
# B21: chr16:94651144:94651145:+_ENSMUSG00000040785_ENSMUST00000117648|mus_hu|mus_mus_mus_hu_True|68_108 (ssRNA)
# RNA: GGGAGUUCUACAGUCCGACGAUCAUUCUCUUGGAUCAAGUGGCGAAUAACAUAGUCCACUGCUUCAUGGACAAAAUUUCUGCUAGAAAAACAGGUUGUAUAGUCUUCUGUGCUCAAAACUUUCCAAGAAAGCAAUUCUUUGAGCAACAGAGGAUUGAGCAUCA
# B22: chr14:89307221:89307222:+_ENSG00000165533_ENST00000346301|hu_mus|hu_hu_hu_mus_False|58_98 (ssRNA)
# RNA: GGGAGUUCUACAGUCCGACGAUCUCCUGUUUGGUUAGUUCCAGGGAGCUUCAAAGAUGUGCCAGGGCGUGGGACCUGAGCUAUAGCAUUUUCAUCCAGGAUCAUUUCAGCAAUUCCUUCCUGGUCCACAUCAAUUUCAUCUAUCAACAGAGGAUUGAGCAUCA
# Target: T1, UNK ZnF1-3 (human, UniProt Q9C0B0 31-174)
# T1 sequence: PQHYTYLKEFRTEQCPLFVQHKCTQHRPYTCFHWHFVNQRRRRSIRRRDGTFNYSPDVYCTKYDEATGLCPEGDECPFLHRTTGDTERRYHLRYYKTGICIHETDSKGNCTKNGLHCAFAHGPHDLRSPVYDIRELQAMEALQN
# Experiment: nsRBNS (natural sequence RNA bind-n-seq); RBNS binding buffer (assumed for nsRBNS): 25 mM Tris pH 7.5, 150 mM KCl, 3 mM MgCl2, 0.01% Triton X-100, 500 ug/ml BSA, 20 U/ml SUPERase-In, 4 C; UNK is unkempt and MSI1 is Musashi-1; names of the RNAs are library labels; protein concentration not given here; high values mean tight binding
row,Binder,binding signal [enrichment R]
1,B1,0.977
2,B2,1.39
3,B3,2.28
4,B4,1
5,B5,1.13
6,B6,1.29
7,B7,1.25
8,B8,0.581
9,B9,1.04
10,B10,0.701
11,B11,0.678
12,B12,0.541
13,B13,0.675
14,B14,0.741
15,B15,1.06
16,B16,2.11
17,B17,0.852
18,B18,2.55
19,B19,1.05
20,B20,1.71
21,B21,0.52
22,B22,0.829
